This note sets out measurements from PubChem BioAssay (NCATS).

The nature of test [1]: Viability qHTS for spleen associated tyrosine kinase inhibitor (SYKi) naive MV4-11 cells (AID 1963823). Further: nearly all actives have a fitted effect of over 40% in size. In outline:
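SYK inhibitor-naive MV4-11 cells, 500 per well, exposed to compounds for 72 hr at 37 C, 5% CO2. Viability read as CellTiter-Glo luminescence after 10 min at room temperature.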
(In general: qHTS replaces the single test concentration by a dilution series.)

Test [2] can be described thus: Cellular viability qHTS for adrenocortical cancer (ACC) cell line SW-13 (AID 1963989). Further: nearly all actives have a fitted effect of over 65% in size.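 On activity (max response): cells grown in serum-free medium with ITS supplement; on the % scale 0 is the no-effect control and ±100 the full control effect.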 The note with it: SW-13 ACC cells viability, CellTiter-Glo, 48 h; activity (max response): active compounds read low. The method in brief:
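SW-13 cells in ITS-supplemented serum-free DMEM were plated overnight, then exposed for 48 h at 37C to compound titrations (up to 46 uM final). Viability was read by CellTiter-Glo luminescence; four-parameter logistic fits gave IC50 and efficacy.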

Test [3] in a line: Cellular viability qHTS for adrenocortical cancer (ACC) cell line NCI-H295R (AID 1963990). Further: nearly all actives have a fitted effect of over 60% in size. The method in brief:
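Luminescent ATP read-out (CellTiter-Glo, 20 min RT) after 48 h drug exposure of NCI-H295R cells; a titration up to 46 uM final. Data normalized to doxorubicin (100% inhibition) and DMSO (0%); 4-parameter fit gives IC50, max response.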

Test [4] can be described thus: Viability qHTS for spleen associated tyrosine kinase inhibitor (SYKi) drug resistant MV4-11 cells (AID 1963824). Further: nearly all actives have a fitted effect of over 35% in size. The method in brief: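 CellTiter-Glo luminescence, read 10 min after reagent addition, reports viability after a 72 hr compound exposure. Cells are an MV4-11 line made resistant to SYK inhibition, seeded at 500 per well onto compound-containing plates.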

Several values for one entry are separate records, joined by “and”; a condition that tells them apart may be missing. Equal entries are not always repeated. Results filed as inconclusive are left out. A number with no mark means an inactive call. Activity calls are given as the source filed them. The call rests on the fitted dose curve; in most records, active means well fitted curve in the direction sought with a large enough effect; inconclusive means small, poorly fitted or top-dose-only effect, or another doubt; inactive means no such curve, though single readings can be large; an effect the other way counts as inactive or inconclusive.
Potency means the concentration at half of the fitted maximal effect.

`O=C(C[C@@H]1C/C=C\CCC(=O)O[C@H](c2ccccc2)CNC1=O)NCc1ccc(Cl)cc1`: the Potency in test [1] is 4.68 µM (active). In addition, the activity (max response) in test [2] was 11.5%. Also, the Potency result in test [3] is “inactive”.
In the case of `O=[N+]([O-])c1ccc(O)c2ncccc12`, the Potency was 2.99 µM (active) and 4.68 µM (active) in test [1]; 2.91 µM (active) and 10 µM (active) in test [2]; 411 nM (active) and 2.82 µM (active) in test [3].
With `Nc1ccc(C(=O)Oc2ccccc2)c(O)c1`, the Potency entry in test [1] and in test [3] was “inactive” throughout. In test [2], the activity (max response) is -6.48%.
With `COc1ccc(C(=O)N2CCN(c3ccc4c(c3)CCC(=O)N4)CC2)cc1OC`, the Potency entry in test [1] and in test [3] was “inactive” throughout. In test [2], the activity (max response) was 5.3%.
Turning to `CCCCC(CC)COC(=O)c1ccc(N(C)C)cc1` (configuration not stated), the Potency entry in test [1] and in test [3] was “inactive” in each case. Further, the activity (max response) in test [2] is -4.79%.
Turning to `CN1C(CSCC(F)(F)F)Nc2cc(Cl)c(S(N)(=O)=O)cc2S1(=O)=O` (configuration not stated), the Potency result in test [1] and in test [3] was “inactive” throughout. For the same compound, the activity (max response) in test [2] is -6.86%.
In the case of `CC1=C(/C=C/C(C)=C/C=C/C(C)=C/C=C/C=C(C)/C=C/C=C(C)/C=C/C2=C(C)CCCC2(C)C)C(C)(C)CCC1`, the Potency in test [1] is 23.5 µM (active). For the same compound, the activity (max response) in test [2] was -7.78%. In test [3], the Potency result is “inactive”.
Take `COc1cccc(OCCCN)c1-c1cc(Nc2cnc(C#N)cn2)n[nH]1`: in test [1], the Potency was 14.6 nM (active) and 5.9 nM (active). In test [2], the activity (max response) is -3.44%. Further, the Potency result in test [3] was “inactive”.
For the compound `CN(C)CCCOc1nn(Cc2ccccc2)c2ccccc12`, the Potency result in test [1] is “inactive”. The Potency in test [2] was 11.6 µM (active); in test [3], 14.6 µM (active).
`CC(C)Oc1ccc(-c2nn([C@@H](C)c3oc4ccc(F)cc4c(=O)c3-c3cccc(F)c3)c3ncnc(N)c23)cc1F`: the Potency in test [1] was 14.8 µM (active). In addition, the activity (max response) in test [2] was 7.73%. For the same compound, in test [3], the Potency entry was “inactive”.
The like results for `CC(=O)OC[C@H]1O[C@@](COC(C)=O)(O[C@H]2O[C@H](COC(C)=O)[C@@H](OC(C)=O)[C@H](OC(C)=O)[C@H]2OC(C)=O)[C@@H](OC(C)=O)[C@@H]1OC(C)=O` were, in that order, “inactive”, 1.89% and “inactive”.
On the same counts, the results for `CCOC(=O)Oc1ccc(CCNC(=O)[C@H](CCSC)NC(C)=O)cc1OC(=O)OCC` are “inactive”, 3.57% and “inactive”.
The like results for `CCN(CC)CCCC[C@H](NC(=O)[C@H](CC(C)C)NC(=O)[C@H](C)NC(=O)[C@H](Cc1ccccc1)NC(=O)c1ccc(C(C)(C)C)cc1)C(=O)N[C@@H](CO)C(=O)OC` were, in that order, “inactive”, -29.2% and “inactive”.
As to `O=C(NNc1ccccc1)c1ccncc1`, the Potency entry in test [1] and in test [3] was “inactive” throughout. In addition, the activity (max response) in test [2] was 1.69%.
For `Cc1cc(CCCOc2c(C)cc(-c3noc(C(F)(F)F)n3)cc2C)on1`, the Potency entry in test [1] and in test [3] was “inactive” throughout. In test [2], the activity (max response) is -14.2%.
Take `C[C@@H](O)[C@H]1C(=O)N2C(C(=O)O)=C(S[C@@H]3CN[C@H](CNS(N)(=O)=O)C3)[C@H](C)[C@H]12`: the Potency result in test [1] and in test [3] was “inactive” in each case. Moreover, the activity (max response) in test [2] was 7.35%.
For `CC(C)(C)C(=O)OCOC(=O)[C@@H]1N2C(=O)[C@@H](NC(=O)[C@H](N)c3ccccc3)[C@H]2SC1(C)C`, the Potency entry in test [1] and in test [3] was “inactive” throughout. For the same compound, the activity (max response) in test [2] is 8.43%.
Regarding `CC(CCc1ccc2c(c1)OCO2)NN` (configuration not stated), the Potency result in test [1] and in test [3] was “inactive” in each case. Besides, the activity (max response) in test [2] was 9.04%.
`Cc1c(F)cccc1NC(=O)Nc1ccc(Cl)c(S(=O)(=O)[C@H]2CCCNC2)c1O`: the Potency result in test [1] and in test [3] was “inactive” throughout. Besides, the activity (max response) in test [2] is -7.46%.
In the case of `Cc1[nH]nc2ncc(C(=O)N3CCC[C@H]3c3ccc(Cl)cc3)cc12`, in test [1], the Potency was 5.25 µM (active). Further, the activity (max response) in test [2] was -6.61%. Also, the Potency result in test [3] was “inactive”.
On the same counts, the results for `Cc1cc(C)c(S(=O)(=O)N(CCc2cccc(Br)c2)Cc2ccc(-c3cccc(S(C)(=O)=O)c3)cc2)c(C)c1` are “inactive”, -27.1% and “inactive”.
Consider `CCOc1ccccc1OCCN[C@H](C)Cc1ccc(OC)c(S(N)(=O)=O)c1`, for which the Potency result in test [1] and in test [3] was “inactive” each time. The activity (max response) in test [2] is 2.5%.
Turning to `O=C1NC(=O)/C(=C/c2ccc3nccc(-c4ccncc4)c3c2)S1`, the Potency in test [1] was 461 nM (active) and 372 nM (active); in test [2], 1 µM (active); in test [3], 0.631 µM (active).
For `Cc1ccc(F)cc1S(=O)(=O)N[C@@H]1CCN(Cc2ccc(OC(C)C)cc2)C1`, the Potency in test [4] is 18.4 µM (active).
Same read-out and setting: as for `CCC(=O)c1cc(-c2ccc(Cl)cc2)n(-c2ccc(S(N)(=O)=O)cc2)c1C`, the figure is 16.4 µM (active); as for `NC(N)=NC(=O)c1cnn(-c2cccc3ncccc23)c1C1CC1`, 3.26 µM (active); as for `CCc1cc2c(cc1CC)CC(NCC(O)c1ccc(O)c3[nH]c(=O)ccc13)C2` (configuration not stated), 13 µM (active).
For `C=C1CCC2C(C)(C(=O)OC)CCCC2(C)C1CCC(C)CC(=O)O` (configuration not stated), the Potency result in test [4] is “inactive”.
The same measure, in the same setting: under `O=[N+]([O-])c1ccc(-[n+]2nc(-c3ccccc3)nn2-c2ccc(I)cc2)cc1` stands “inactive”.
The same measure, in the same setting: as for `O=C(O[C@H]1[C@@H]2C[C@@H]3OC[C@](O)([C@@H]1Cl)[C@H]2C(O[C@@H]1O[C@H](CO)[C@@H](O)[C@H](O)[C@H]1O)O3)c1ccc(O)c(O)c1` (some centres not stated), the entry is “inactive”; as for `CC1=C2CC3OC3(C)CCC3OC3(C)CC2OC1=O` (configuration not stated), 3.66 µM (active); as for `O=C(/C=C/c1ccc(O)cc1)OC[C@H]1O[C@@H](OC(=O)/C=C/c2ccccc2)[C@H](O)[C@@H](O)[C@@H]1O`, “inactive”.
On the same count and under the same terms, as for `COC(=O)[C@]1(Cc2ccc(O)c(CC=C(C)C)c2)OC(=O)C(O)=C1c1ccc(O)cc1`, the figure is 8.93 µM (active); as for `CNC(=O)c1ccccc1Nc1nc(Nc2ccc3c(c2OC)CCCC(N2CCN(CCO)CC2)C3)ncc1Cl` (configuration not stated), 0.731 µM (active).
Regarding `O=C(Nc1cc(C(F)(F)F)ccc1N1CCCCC1)c1ccncc1`, in test [4], the Potency was 14.6 µM (active).
Same read-out and setting: as for `O=C(Nc1ccn(Cc2ccc(O)cc2C(F)(F)F)n1)c1c(F)cccc1F`, the figure is 13 µM (active).
